The text below walks through data of PubChem BioAssay.

Unmarked numbers belong to inactive results. Calls of active or inactive are those of the source.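 How the source made its calls, unless noted: active means compound raises insulin release from rat beta cells at 5 mM glucose, no numeric limit stated; inactive means the rest.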

One experiment can be described thus: stimulators of insulin release from INS-1E, primary screen, cell-based, 5 mM glucose, NPC library (AID 1117329). Further: reference of the scale not given here. The following applies: rat INS-1E insulin secretion, at 10 µM, stronger effect = higher value.
For `Cc1cccc(C)c1NC(=O)CN1CCCC1=O`, the insulin secretion stimulation is 1.6%.
On to `CC(=O)[C@H]1CC[C@H]2[C@@H]3CC[C@H]4C[C@H](O)CC[C@]4(C)[C@H]3C(=O)C[C@]12C`, for which the insulin secretion stimulation was 3.1%.
The same measure, in the same setting: to `CC(O)CN1CCN(CC(=O)[O-])CCN(CC(=O)[O-])CCN(CC(=O)[O-])CC1.[Gd+3]` (stereo not given) belongs 3.6%; to `CCCN1CCC[C@@H]2Cc3nc(N)ncc3C[C@H]21`, -0.2%.
On the same count and under the same terms, in the case of `CC(C)c1c(CN(C)C(C)Cc2ccccc2)n(C)n(-c2ccccc2)c1=O` (stereo not given) it was 0%.
The same measure, in the same setting: in the case of `Cn1c(CCCC(=O)O)nc2cc(N(CCCl)CCCl)ccc21` it was 0.9%; in that of `CN1[C@@H]2CC[C@H]1CC(OC(=O)c1cc(Cl)cc(Cl)c1)C2` (stereo not given in full), 14.4%.
On to `O=[N+]([O-])c1ccc([As](=O)(O)O)cc1`, for which the insulin secretion stimulation is -1.1%.
On the same count and under the same terms, to `COP(=O)(OC)OC=C(Cl)Cl` belongs -1.6%.
Still for that read-out and setting: in the case of `FC(F)(F)c1cccc(C2=CCN(CCc3ccc4ccccc4c3)CC2)c1` it was 0.45%; in that of `COc1ccc(CN2CCNCC2)c(OC)c1OC`, -0.9%; in that of `COP(=O)(OC)C(O)C(Cl)(Cl)Cl` (stereo not given), 0.2%.
The same measure, in the same setting: in the case of `C#C[C@]1(O)C=C[C@H]2[C@@H]3CCC4=CC(=O)CC[C@@H]4[C@H]3CC[C@@]21CC` it was -0.7%; in that of `Cc1ncsc1CCCl`, -0.8%.
As to `C=CCN1C[C@H](C)N([C@H](c2ccc(C(=O)N(CC)CC)cc2)c2cccc(OC)c2)C[C@H]1C`, the insulin secretion stimulation was -1.1%.
On the same count and under the same terms, to `CCCCc1ccc(C(=O)O)nc1` belongs 0.5%; to `Cc1ccc(S(=O)(=O)N[C@@H](CCCCN)C(=O)CCl)cc1`, 0.9%.
On the same count and under the same terms, in the case of `c1ccc(C2CC2)c(OCC2=NCCN2)c1` it was -0.5%; in that of `Fc1ccc(C(OCCN2CCN(CCCc3ccccc3)CC2)c2ccc(F)cc2)cc1`, 4.65%; in that of `CC[N+](CC)(CC)CC`, 0.7%.
Same read-out and setting: in the case of `O=c1n(Cl)c(=O)n(Cl)c(=O)n1Cl` it was 1.5%.
Consider `CCCCC/C=C\C/C=C\C/C=C\C/C=C\CCCC(=O)NCC(=O)O`, for which the insulin secretion stimulation was 2.2%.
The same measure, in the same setting: to `COC[C@@H](NC(C)=O)C(=O)NCc1ccccc1` belongs -0.4%; to `CCOC(=O)CC(SP(=S)(OC)OC)C(=O)OCC` (stereo not given), -1.5%.
On the same count and under the same terms, in the case of `C[C@]12CC[C@H](O)CC1=CC[C@@H]1[C@@H]2CC[C@]2(C)C(=O)CC[C@@H]12` it was -3%; in that of `O=C(O)Cc1ccccc1`, -1.1%; in that of `CC(C)(C)OC(=O)c1ncn2c1[C@@H]1CCCN1C(=O)c1c(Br)cccc1-2`, -0.65%.
For `NCC1(CC(=O)O)CCCCC1`, the insulin secretion stimulation was -1.1%.
Take `Cc1nnc2n1-c1sc(CCC(=O)N3CCOCC3)cc1C(c1ccccc1Cl)=NC2`: the insulin secretion stimulation is 3.7%.
As to `CCCC[N+]1(C)[C@@H]2CC(OC(=O)[C@H](CO)c3ccccc3)C[C@H]1[C@@H]1O[C@@H]12` (stereo not given in full), the insulin secretion stimulation is 0.85%.
On the same count and under the same terms, to `CNCC(=O)c1ccc(O)c(O)c1` belongs -0.7%; to `C[N+]1(C)[C@@H]2CC[C@H]1CC(OC(=O)C(CO)c1ccccc1)C2` (stereo not given in full), 3.3%.
On the same count and under the same terms, to `Clc1cccc(SC2CCNCC2)n1` belongs 4.8%; to `O=C(NC(=O)c1c(F)cccc1F)Nc1cc(Cl)c(OC(F)(F)C(F)C(F)(F)F)cc1Cl` (stereo not given), 3.3%; to `CC(C)NCC(O)c1ccc(N)c(C#N)c1` (stereo not given), 2.6%.
The same measure, in the same setting: in the case of `CN1C[C@@H](NS(=O)(=O)N(C)C)C[C@@H]2c3cccc4c3c(cn4C)C[C@H]21` it was 3.7%.
Regarding `O=C1NCN(c2ccccc2)C12CCN(CC1COc3ccccc3O1)CC2` (stereo not given), the insulin secretion stimulation is 1.2%.
Still for that read-out and setting: to `COc1ccc(C(=O)c2c(C)n(CCN3CCOCC3)c3ccccc23)cc1` belongs -0.5%.
Still for that read-out and setting: in the case of `N#CC(C#N)=Cc1ccc(O)c(O)c1` it was 0.65%; in that of `O=C(O)c1ccc2[nH]cc(CCCCN3CC=C(c4ccccc4)CC3)c2c1`, 2.5%.

Another experiment in a line: growth inhibition of GSK3B-pretreated HCT116 cells – cell-based, CellTiter-Glo, 0.2 to 20 µM (AID 1117336;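 active means compounds lowering colon cancer cell viability after pretreatment blocking the GSK3B kinase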). The following applies: HCT116 viability after GSK3B inhibitor, at 20 µM, stronger effect = higher value.
On to `Cc1cccc(C)c1NC(=O)CN1CCCC1=O`, for which the viability decrease is 0.1%.
Consider `CC(=O)[C@H]1CC[C@H]2[C@@H]3CC[C@H]4C[C@H](O)CC[C@]4(C)[C@H]3C(=O)C[C@]12C`, for which the viability decrease is 28%.
The same measure, in the same setting: in the case of `CC(O)CN1CCN(CC(=O)[O-])CCN(CC(=O)[O-])CCN(CC(=O)[O-])CC1.[Gd+3]` (stereo not given) it was 7.8%; in that of `CCCN1CCC[C@@H]2Cc3nc(N)ncc3C[C@H]21`, -24.3%; in that of `CC(C)c1c(CN(C)C(C)Cc2ccccc2)n(C)n(-c2ccccc2)c1=O` (stereo not given), -83%.
Take `Cn1c(CCCC(=O)O)nc2cc(N(CCCl)CCCl)ccc21`: the viability decrease was -12.4%.
In the case of `CN1[C@@H]2CC[C@H]1CC(OC(=O)c1cc(Cl)cc(Cl)c1)C2` (stereo not given in full), the viability decrease was 59.7% (active).
On to `O=[N+]([O-])c1ccc([As](=O)(O)O)cc1`, for which the viability decrease is -9.2%.
The same measure, in the same setting: to `COP(=O)(OC)OC=C(Cl)Cl` belongs 37%; to `FC(F)(F)c1cccc(C2=CCN(CCc3ccc4ccccc4c3)CC2)c1`, 40.2%.
Same read-out and setting: in the case of `COc1ccc(CN2CCNCC2)c(OC)c1OC` it was 14.1%; in that of `COP(=O)(OC)C(O)C(Cl)(Cl)Cl` (stereo not given), 2.4%; in that of `C#C[C@]1(O)C=C[C@H]2[C@@H]3CCC4=CC(=O)CC[C@@H]4[C@H]3CC[C@@]21CC`, 7.4%.
Still for that read-out and setting: in the case of `Cc1ncsc1CCCl` it was -208%; in that of `C=CCN1C[C@H](C)N([C@H](c2ccc(C(=O)N(CC)CC)cc2)c2cccc(OC)c2)C[C@H]1C`, 4.6%; in that of `CCCCc1ccc(C(=O)O)nc1`, 9.1%.
`Cc1ccc(S(=O)(=O)N[C@@H](CCCCN)C(=O)CCl)cc1`: the viability decrease is -9.5%.
Regarding `c1ccc(C2CC2)c(OCC2=NCCN2)c1`, the viability decrease was -54.5%.
Regarding `Fc1ccc(C(OCCN2CCN(CCCc3ccccc3)CC2)c2ccc(F)cc2)cc1`, the viability decrease is 118% (active).
Same read-out and setting: in the case of `CC[N+](CC)(CC)CC` it was -2%; in that of `O=c1n(Cl)c(=O)n(Cl)c(=O)n1Cl`, -15.4%; in that of `CCCCC/C=C\C/C=C\C/C=C\C/C=C\CCCC(=O)NCC(=O)O`, 104% (active).
For the compound `COC[C@@H](NC(C)=O)C(=O)NCc1ccccc1`, the viability decrease is -7.9%.
The same measure, in the same setting: to `CCOC(=O)CC(SP(=S)(OC)OC)C(=O)OCC` (stereo not given) belongs -29.7%; to `C[C@]12CC[C@H](O)CC1=CC[C@@H]1[C@@H]2CC[C@]2(C)C(=O)CC[C@@H]12`, 3.8%; to `O=C(O)Cc1ccccc1`, -0.05%.
Still for that read-out and setting: in the case of `CC(C)(C)OC(=O)c1ncn2c1[C@@H]1CCCN1C(=O)c1c(Br)cccc1-2` it was 13.7%; in that of `NCC1(CC(=O)O)CCCCC1`, -8.75%.
The same measure, in the same setting: in the case of `Cc1nnc2n1-c1sc(CCC(=O)N3CCOCC3)cc1C(c1ccccc1Cl)=NC2` it was 11.7%; in that of `CCCC[N+]1(C)[C@@H]2CC(OC(=O)[C@H](CO)c3ccccc3)C[C@H]1[C@@H]1O[C@@H]12` (stereo not given in full), 11.7%; in that of `CNCC(=O)c1ccc(O)c(O)c1`, 44.4%.
In the case of `C[N+]1(C)[C@@H]2CC[C@H]1CC(OC(=O)C(CO)c1ccccc1)C2` (stereo not given in full), the viability decrease is -5.8%.
Still for that read-out and setting: to `Clc1cccc(SC2CCNCC2)n1` belongs -32%; to `O=C(NC(=O)c1c(F)cccc1F)Nc1cc(Cl)c(OC(F)(F)C(F)C(F)(F)F)cc1Cl` (stereo not given), 3.9%.
Still for that read-out and setting: to `CC(C)NCC(O)c1ccc(N)c(C#N)c1` (stereo not given) belongs 25.9%.
In the case of `CN1C[C@@H](NS(=O)(=O)N(C)C)C[C@@H]2c3cccc4c3c(cn4C)C[C@H]21`, the viability decrease is 9.6%.
On the same count and under the same terms, to `O=C1NCN(c2ccccc2)C12CCN(CC1COc3ccccc3O1)CC2` (stereo not given) belongs -65.9%.
On the same count and under the same terms, to `COc1ccc(C(=O)c2c(C)n(CCN3CCOCC3)c3ccccc23)cc1` belongs 75% (active); to `N#CC(C#N)=Cc1ccc(O)c(O)c1`, 86.7% (active); to `O=C(O)c1ccc2[nH]cc(CCCCN3CC=C(c4ccccc4)CC3)c2c1`, 5.1%.
